# In publication PMC7862700, “An all-to-all approach to the identification of sequence-specific readers for epigenetic DNA modifications on cytosine”:
# Tests used:
# Assay in all cases: DAPPL (digital affinity profiling via proximity ligation, sequencing); 10 mM Tris-HCl pH 7.5, 50 mM NaCl, 1 mM DTT, 4% glycerol, room temperature, 30 min; GST-TFs on glutathione beads, 16-mer random dsDNA library, 0.1% formaldehyde crosslink after washing; high values mean tight binding
# FLI1 = biological target: T1, FLI1 (Homo sapiens, UniProt Q01543 1-452); details: protein: recombinant; tags: N-terminal GST; dsDNA, one strand shown
# T1 sequence: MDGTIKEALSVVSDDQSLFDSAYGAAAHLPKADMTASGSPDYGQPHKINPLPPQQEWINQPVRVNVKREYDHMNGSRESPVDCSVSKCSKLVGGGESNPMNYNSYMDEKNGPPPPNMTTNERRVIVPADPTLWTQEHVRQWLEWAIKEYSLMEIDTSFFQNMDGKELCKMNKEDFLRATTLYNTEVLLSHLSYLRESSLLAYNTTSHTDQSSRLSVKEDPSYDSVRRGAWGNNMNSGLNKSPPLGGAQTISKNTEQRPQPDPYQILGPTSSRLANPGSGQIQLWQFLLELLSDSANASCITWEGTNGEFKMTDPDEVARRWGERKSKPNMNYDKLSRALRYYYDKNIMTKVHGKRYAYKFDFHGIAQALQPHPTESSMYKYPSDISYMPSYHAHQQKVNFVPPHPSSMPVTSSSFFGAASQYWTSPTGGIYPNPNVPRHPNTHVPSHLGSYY
# Outline: (§1)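 After expression in yeast as GST fusions, human transcription factors were bound to glutathione beads, DNA-barcoded and mixed with a tag-only sample. The pools were incubated with 200 nmole of a 16-mer random double-stranded DNA library in Tris/NaCl/DTT/glycerol buffer (30 min, room temperature), washed and crosslinked with 0.1% formaldehyde. Proximity ligation with BsaI/T4 ligase ran for 1 h at 37 °C, before PCR amplification and sequencing on an Illumina NextSeq500. Binding signal is a hexamer's read frequency for a factor divided by its frequency for the tag-only sample.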
# ELK1 = biological target: T2, ELK1 (Homo sapiens, UniProt P19419 1-428); details: protein: recombinant; tags: N-terminal GST; dsDNA, one strand shown
# T2 sequence: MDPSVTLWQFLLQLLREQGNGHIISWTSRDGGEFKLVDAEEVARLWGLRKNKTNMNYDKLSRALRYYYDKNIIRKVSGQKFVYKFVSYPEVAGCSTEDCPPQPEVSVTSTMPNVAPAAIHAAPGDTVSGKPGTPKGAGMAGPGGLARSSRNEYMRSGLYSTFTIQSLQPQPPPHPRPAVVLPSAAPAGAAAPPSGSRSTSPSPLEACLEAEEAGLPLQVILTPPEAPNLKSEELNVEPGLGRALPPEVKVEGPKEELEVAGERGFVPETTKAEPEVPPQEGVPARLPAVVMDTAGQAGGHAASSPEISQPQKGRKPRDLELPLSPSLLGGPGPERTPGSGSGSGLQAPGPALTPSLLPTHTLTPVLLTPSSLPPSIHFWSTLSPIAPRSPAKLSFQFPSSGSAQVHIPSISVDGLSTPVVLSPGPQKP
# Outline: as §1
# GABPA = biological target: T3, GABPA (Homo sapiens, UniProt Q06546 1-454); details: protein: recombinant; tags: N-terminal GST; dsDNA, one strand shown
# T3 sequence: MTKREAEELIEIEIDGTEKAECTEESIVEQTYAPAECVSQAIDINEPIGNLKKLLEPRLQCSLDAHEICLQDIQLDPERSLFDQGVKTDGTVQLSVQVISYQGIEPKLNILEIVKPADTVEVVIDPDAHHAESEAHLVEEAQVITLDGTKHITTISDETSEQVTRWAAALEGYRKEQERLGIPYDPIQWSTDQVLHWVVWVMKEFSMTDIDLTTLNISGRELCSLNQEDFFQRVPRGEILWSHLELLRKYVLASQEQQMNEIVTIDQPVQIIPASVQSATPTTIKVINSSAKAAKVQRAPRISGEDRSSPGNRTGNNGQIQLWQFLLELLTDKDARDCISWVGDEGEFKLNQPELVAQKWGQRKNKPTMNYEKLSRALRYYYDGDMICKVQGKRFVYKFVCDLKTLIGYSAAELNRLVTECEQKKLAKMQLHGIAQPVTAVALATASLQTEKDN
# Outline: as §1
# ERG = biological target: T4, ERG (Homo sapiens, UniProt P11308 1-479); details: protein: recombinant; tags: N-terminal GST; dsDNA, one strand shown
# T4 sequence: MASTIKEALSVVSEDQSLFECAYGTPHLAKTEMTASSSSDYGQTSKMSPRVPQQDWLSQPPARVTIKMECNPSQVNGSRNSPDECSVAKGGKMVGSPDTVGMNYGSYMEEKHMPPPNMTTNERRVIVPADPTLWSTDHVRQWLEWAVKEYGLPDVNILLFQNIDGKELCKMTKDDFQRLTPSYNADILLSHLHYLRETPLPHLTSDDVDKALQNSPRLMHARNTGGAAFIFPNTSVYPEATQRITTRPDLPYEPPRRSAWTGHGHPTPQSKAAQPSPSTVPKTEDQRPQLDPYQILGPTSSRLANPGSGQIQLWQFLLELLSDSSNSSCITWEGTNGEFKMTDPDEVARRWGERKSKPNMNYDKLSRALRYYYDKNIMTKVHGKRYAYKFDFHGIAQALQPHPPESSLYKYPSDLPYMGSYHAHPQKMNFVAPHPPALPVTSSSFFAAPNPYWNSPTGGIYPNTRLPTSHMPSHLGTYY
# Outline: as §1
# ELF1 = ELF1 (Homo sapiens, UniProt P32519 1-619); details: protein: recombinant; tags: N-terminal GST; dsDNA, one strand shown
# Sequence of ELF1 (P32519 whole entry): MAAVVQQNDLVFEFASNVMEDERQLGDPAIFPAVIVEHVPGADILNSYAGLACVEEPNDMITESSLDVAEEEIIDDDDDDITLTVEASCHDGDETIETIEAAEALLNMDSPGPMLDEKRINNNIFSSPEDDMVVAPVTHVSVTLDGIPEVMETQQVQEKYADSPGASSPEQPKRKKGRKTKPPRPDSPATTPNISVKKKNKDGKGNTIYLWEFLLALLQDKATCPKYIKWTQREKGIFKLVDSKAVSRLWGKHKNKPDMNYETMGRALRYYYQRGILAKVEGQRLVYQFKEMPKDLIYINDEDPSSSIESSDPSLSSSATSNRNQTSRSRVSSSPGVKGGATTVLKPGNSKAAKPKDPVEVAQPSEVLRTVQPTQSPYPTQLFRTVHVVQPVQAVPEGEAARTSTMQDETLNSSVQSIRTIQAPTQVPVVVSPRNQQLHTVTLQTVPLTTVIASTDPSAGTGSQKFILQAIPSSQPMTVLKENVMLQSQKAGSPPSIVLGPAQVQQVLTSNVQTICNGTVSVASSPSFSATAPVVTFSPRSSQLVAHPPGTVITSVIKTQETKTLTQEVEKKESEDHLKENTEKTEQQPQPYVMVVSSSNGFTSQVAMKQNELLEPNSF
# Outline: as §1
# EHF = biological target: T5, EHF (Homo sapiens, UniProt Q9NZC4 1-300); details: protein: recombinant; tags: N-terminal GST; dsDNA, one strand shown
# T5 sequence: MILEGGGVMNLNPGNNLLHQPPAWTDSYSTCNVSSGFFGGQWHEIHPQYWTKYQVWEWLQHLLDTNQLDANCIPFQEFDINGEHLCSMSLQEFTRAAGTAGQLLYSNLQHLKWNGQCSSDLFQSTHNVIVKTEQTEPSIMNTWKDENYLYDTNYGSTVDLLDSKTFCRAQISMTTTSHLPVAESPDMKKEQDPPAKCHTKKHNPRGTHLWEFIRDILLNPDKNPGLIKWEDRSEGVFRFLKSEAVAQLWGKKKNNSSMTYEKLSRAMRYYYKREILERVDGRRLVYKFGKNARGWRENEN
# Outline: as §1
# SPI1 = SPI1 (Homo sapiens, UniProt P17947 1-270); details: protein: recombinant; tags: N-terminal GST; dsDNA, one strand shown
# Outline: as §1
# SPIB = SPIB (Homo sapiens, UniProt Q01892 1-262); details: protein: recombinant; tags: N-terminal GST; dsDNA, one strand shown
# Sequence of SPIB (Q01892 whole entry): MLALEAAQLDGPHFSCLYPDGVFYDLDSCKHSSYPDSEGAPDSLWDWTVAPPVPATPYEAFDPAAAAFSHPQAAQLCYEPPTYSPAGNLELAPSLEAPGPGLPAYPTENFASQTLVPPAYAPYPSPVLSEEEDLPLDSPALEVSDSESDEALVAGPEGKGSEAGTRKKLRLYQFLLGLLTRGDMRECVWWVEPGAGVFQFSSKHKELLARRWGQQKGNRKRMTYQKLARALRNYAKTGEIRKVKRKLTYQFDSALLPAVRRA
# Outline: as §1
# ELK3 = biological target: T6, ELK3 (Homo sapiens, UniProt P41970 1-407); details: protein: recombinant; tags: N-terminal GST; dsDNA, one strand shown
# T6 sequence: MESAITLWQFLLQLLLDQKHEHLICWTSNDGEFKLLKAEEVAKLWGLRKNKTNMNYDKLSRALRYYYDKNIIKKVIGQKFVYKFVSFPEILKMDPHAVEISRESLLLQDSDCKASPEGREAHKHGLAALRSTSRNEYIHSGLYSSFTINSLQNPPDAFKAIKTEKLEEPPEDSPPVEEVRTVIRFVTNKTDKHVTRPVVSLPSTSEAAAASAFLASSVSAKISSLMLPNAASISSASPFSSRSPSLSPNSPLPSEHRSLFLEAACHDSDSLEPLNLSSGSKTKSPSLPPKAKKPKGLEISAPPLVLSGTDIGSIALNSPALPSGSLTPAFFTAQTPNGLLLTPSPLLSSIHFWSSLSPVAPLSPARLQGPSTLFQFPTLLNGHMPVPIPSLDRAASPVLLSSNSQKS
# Outline: as §1
# FEV = biological target: T7, FEV (Homo sapiens, UniProt Q99581 1-238); details: protein: recombinant; tags: N-terminal GST; dsDNA, one strand shown
# T7 sequence: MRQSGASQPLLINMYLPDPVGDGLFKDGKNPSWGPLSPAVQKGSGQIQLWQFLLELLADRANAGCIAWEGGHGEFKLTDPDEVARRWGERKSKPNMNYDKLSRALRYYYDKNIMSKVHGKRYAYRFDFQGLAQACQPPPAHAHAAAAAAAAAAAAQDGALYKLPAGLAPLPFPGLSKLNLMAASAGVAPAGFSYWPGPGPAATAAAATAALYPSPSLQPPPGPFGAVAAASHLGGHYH
# Outline: as §1
# ETV5 = ETV5 (Homo sapiens, UniProt P41161 1-510); details: protein: recombinant; tags: N-terminal GST; dsDNA, one strand shown
# Sequence of ETV5 (P41161 whole entry): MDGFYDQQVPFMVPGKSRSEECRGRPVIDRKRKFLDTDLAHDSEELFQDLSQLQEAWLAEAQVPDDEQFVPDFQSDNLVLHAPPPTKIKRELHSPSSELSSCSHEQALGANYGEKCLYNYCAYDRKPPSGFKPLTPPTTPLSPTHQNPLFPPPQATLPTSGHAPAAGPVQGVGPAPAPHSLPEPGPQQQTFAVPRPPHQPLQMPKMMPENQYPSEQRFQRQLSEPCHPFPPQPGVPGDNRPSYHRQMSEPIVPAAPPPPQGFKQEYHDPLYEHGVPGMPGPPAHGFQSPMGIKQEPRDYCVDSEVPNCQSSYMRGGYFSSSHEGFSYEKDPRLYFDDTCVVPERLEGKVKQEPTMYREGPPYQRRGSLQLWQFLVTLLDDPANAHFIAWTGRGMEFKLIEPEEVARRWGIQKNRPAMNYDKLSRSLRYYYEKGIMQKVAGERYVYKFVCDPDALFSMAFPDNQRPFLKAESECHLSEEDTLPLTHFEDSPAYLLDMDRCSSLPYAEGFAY
# Outline: as §1
# HSF1 = HSF1 (Homo sapiens, UniProt Q00613 1-529); details: protein: recombinant; tags: N-terminal GST; chain copies: 3; dsDNA, one strand shown
# Sequence of HSF1 (Q00613 whole entry): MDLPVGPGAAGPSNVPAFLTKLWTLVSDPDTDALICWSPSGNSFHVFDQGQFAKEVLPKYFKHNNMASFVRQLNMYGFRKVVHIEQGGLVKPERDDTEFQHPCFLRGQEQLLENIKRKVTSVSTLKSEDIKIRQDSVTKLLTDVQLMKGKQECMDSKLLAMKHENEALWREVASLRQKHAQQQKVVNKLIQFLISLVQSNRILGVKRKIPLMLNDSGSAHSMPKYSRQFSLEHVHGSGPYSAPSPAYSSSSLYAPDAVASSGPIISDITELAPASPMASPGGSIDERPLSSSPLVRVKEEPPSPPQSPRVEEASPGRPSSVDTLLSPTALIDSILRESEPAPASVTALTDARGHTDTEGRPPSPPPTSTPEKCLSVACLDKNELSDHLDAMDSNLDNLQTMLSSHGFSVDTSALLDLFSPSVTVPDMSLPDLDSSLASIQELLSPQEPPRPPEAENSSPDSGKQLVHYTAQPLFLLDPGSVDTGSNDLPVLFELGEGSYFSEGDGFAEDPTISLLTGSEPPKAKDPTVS
# Outline: as §1
# SPIC = biological target: T8, SPIC (Homo sapiens, UniProt Q8N5J4 1-248); details: protein: recombinant; tags: N-terminal GST; dsDNA, one strand shown
# T8 sequence: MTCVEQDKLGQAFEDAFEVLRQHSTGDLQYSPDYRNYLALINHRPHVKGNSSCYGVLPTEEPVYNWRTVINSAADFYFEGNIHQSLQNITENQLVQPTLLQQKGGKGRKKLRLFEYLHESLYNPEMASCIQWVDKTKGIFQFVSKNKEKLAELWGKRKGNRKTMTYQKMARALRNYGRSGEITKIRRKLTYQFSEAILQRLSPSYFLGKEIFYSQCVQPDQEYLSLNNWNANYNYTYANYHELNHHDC
# Outline: as §1
# ELF4 = ELF4 (Homo sapiens, UniProt Q99607 1-663); details: protein: recombinant; tags: N-terminal GST; dsDNA, one strand shown
# Sequence of ELF4 (Q99607 whole entry): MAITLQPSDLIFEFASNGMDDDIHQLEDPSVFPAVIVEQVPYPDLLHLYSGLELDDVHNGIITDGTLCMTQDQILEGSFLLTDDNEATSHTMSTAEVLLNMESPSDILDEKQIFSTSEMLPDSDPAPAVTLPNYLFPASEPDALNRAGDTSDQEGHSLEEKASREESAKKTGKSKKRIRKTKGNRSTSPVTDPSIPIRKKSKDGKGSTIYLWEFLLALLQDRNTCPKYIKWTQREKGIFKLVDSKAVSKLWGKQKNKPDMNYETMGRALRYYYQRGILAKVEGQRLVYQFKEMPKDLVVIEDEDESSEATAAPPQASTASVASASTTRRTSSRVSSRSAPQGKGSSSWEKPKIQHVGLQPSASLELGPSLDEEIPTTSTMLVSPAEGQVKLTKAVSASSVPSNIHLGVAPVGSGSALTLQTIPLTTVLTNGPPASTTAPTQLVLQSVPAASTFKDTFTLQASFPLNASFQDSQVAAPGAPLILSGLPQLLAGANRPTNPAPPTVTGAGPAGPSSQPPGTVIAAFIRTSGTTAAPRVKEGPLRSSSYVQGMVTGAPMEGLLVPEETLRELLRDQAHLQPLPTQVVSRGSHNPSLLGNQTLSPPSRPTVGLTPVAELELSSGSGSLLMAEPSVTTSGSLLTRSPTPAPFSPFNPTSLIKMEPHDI
# Outline: as §1
# ELK4 = biological target: T9, ELK4 (Homo sapiens, UniProt P28324-2 1-405); details: protein: recombinant; tags: N-terminal GST; dsDNA, one strand shown
# T9 sequence: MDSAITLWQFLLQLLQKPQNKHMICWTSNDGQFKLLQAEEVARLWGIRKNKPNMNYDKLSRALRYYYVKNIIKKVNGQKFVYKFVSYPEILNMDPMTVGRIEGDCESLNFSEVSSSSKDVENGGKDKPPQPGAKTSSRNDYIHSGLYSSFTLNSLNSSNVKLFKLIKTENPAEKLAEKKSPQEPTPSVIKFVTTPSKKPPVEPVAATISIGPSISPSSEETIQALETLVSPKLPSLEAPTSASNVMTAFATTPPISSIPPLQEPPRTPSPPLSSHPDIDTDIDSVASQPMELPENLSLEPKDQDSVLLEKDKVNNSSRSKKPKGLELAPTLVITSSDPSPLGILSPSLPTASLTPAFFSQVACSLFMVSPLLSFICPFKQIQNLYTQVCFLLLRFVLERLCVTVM
# Outline: as §1
# ETV2 = biological target: T10, ETV2 (Homo sapiens, UniProt O00321 1-342); details: protein: recombinant; tags: N-terminal GST; dsDNA, one strand shown
# T10 sequence: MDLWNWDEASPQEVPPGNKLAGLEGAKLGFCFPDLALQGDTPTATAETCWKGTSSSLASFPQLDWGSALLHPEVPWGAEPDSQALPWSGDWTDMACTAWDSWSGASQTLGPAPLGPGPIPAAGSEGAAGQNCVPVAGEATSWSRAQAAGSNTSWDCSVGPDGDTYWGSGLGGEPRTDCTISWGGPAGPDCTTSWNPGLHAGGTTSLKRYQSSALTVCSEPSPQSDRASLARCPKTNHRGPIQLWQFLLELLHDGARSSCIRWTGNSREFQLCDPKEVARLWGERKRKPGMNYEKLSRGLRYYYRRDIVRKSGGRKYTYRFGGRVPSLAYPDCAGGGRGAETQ
# Outline: as §1
# ELF3 = biological target: T11, ELF3 (Homo sapiens, UniProt P78545 1-371); details: protein: recombinant; tags: N-terminal GST; dsDNA, one strand shown
# T11 sequence: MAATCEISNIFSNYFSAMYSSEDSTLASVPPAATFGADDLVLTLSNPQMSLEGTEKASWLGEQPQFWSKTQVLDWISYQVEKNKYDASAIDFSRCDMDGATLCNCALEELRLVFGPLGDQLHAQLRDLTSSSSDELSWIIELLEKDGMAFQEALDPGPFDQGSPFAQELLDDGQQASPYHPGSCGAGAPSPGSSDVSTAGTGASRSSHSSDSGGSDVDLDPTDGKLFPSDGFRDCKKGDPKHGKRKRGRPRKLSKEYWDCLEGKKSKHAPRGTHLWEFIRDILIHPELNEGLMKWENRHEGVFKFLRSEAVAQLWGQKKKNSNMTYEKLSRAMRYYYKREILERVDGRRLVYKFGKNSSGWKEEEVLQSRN
# Outline: as §1
# CRX = CRX (Homo sapiens, UniProt O43186 1-299); details: protein: recombinant; tags: N-terminal GST; dsDNA, one strand shown
# Sequence of CRX (O43186 whole entry): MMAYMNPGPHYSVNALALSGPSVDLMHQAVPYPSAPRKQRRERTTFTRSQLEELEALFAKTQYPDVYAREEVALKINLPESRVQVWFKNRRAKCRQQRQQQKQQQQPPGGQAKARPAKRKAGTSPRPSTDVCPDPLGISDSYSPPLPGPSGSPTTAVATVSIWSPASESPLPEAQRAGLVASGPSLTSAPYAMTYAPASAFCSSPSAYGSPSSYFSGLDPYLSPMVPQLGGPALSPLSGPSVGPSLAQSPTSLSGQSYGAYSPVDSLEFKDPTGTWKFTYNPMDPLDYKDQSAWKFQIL
# Outline: as §1
# ETV1 = ETV1 (Homo sapiens, UniProt P50549 1-477); details: protein: recombinant; tags: N-terminal GST; dsDNA, one strand shown
# Sequence of ETV1 (P50549 whole entry): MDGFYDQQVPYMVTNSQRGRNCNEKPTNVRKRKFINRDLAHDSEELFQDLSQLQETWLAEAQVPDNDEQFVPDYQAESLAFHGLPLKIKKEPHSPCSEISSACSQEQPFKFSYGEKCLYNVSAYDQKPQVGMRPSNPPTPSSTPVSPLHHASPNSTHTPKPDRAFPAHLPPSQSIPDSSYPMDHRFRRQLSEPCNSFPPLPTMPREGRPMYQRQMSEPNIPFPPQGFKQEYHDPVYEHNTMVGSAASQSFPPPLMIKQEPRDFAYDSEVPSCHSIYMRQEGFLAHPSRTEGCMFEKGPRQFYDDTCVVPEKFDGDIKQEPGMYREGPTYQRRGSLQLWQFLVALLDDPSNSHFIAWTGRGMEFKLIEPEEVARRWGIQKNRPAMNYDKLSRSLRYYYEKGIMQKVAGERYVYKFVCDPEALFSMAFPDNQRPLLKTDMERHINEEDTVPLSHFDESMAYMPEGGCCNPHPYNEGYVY
# Outline: as §1
sequence,measurement,setting,value
AAGAAT,binding signal,FLI1,"1.13 fold enrichment (6-mer frequency, TF over GST control)"
same,binding signal,ELK1,"1.17 fold enrichment (6-mer frequency, TF over GST control)"
same,binding signal,GABPA,"1.13 fold enrichment (6-mer frequency, TF over GST control)"
same,binding signal,ERG,"1.15 fold enrichment (6-mer frequency, TF over GST control)"
same,binding signal,ELF1,"1.11 fold enrichment (6-mer frequency, TF over GST control)"
same,binding signal,EHF,"1.14 fold enrichment (6-mer frequency, TF over GST control)"
same,binding signal,SPI1,"1.18 fold enrichment (6-mer frequency, TF over GST control)"
same,binding signal,SPIB,"1.14 fold enrichment (6-mer frequency, TF over GST control)"
same,binding signal,ELK3,"1.1 fold enrichment (6-mer frequency, TF over GST control)"
same,binding signal,FEV,"1.09 fold enrichment (6-mer frequency, TF over GST control)"
same,binding signal,ETV5,"1.11 fold enrichment (6-mer frequency, TF over GST control)"
same,binding signal,HSF1,"1.83 fold enrichment (6-mer frequency, TF over GST control)"
same,binding signal,SPIC,"1.08 fold enrichment (6-mer frequency, TF over GST control)"
same,binding signal,ELF4,"1.24 fold enrichment (6-mer frequency, TF over GST control)"
same,binding signal,ELK4,"1.09 fold enrichment (6-mer frequency, TF over GST control)"
same,binding signal,ETV2,"1.12 fold enrichment (6-mer frequency, TF over GST control)"
same,binding signal,ELF3,"1.17 fold enrichment (6-mer frequency, TF over GST control)"
same,binding signal,CRX,"1.43 fold enrichment (6-mer frequency, TF over GST control)"
same,binding signal,ETV1,"1.15 fold enrichment (6-mer frequency, TF over GST control)"
